Among the data in PubChem BioAssay (Tox21) are Potency values, retold here.

Experiment [1] can be described thus: qHTS assay to identify small molecule agonists of the RXR signaling pathway - cell viability counter screen (AID 1159529). Note: nearly all actives have a fitted effect of over 50% in size. Note: potency is the fitted concentration of half-maximal effect. The essentials:
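Cell viability is measured by CellTiter-Glo luminescence, 30 min at room temperature, in wells already read for beta-lactamase. Engineered HEK 293T cells (RXR-alpha-UAS-bla) are dosed 16 hr at 37 C. Tetraoctyl ammonium bromide serves as positive control.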

A short description of experiment [2]: qHTS assay to identify small molecule antagonists of the retinoid acid receptor (RAR) signaling pathway - cell viability counter screen (AID 1159551). Note: nearly all actives have a fitted effect of over 35% in size. The essentials: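 C3RL4 cells were seeded overnight at 37 C, then treated with compounds plus 1 uM (final) retinol for 6 h at 37 C. Viability was read as ATP by CellTiter-Glo luminescence after 30 min at room temperature.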

Experiment [3] in a line: qHTS assay to identify small molecule antagonists of the retinoic acid receptor (RAR) signaling pathway (AID 1159552; note: nearly all actives have a fitted effect of over 50% in size; note: potency is the fitted concentration of half-maximal effect). The essentials: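 Quantitative HTS in C3RL4 RARE-luciferase reporter cells. Compounds were added with 1 uM (final) retinol; luminescence was read after 6 hr.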
The nature of experiment [4]: qHTS assay to identify small molecule antagonists of the estrogen related receptor (ERR) signaling pathway from Tox21 library - cell viability counter screen (AID 1224834). Note: nearly all actives have a fitted effect of over 30% in size. Note: potency is the fitted concentration of half-maximal effect. The essentials: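 ERR reporter cells were plated 6 h before compound addition, then exposed to test compounds in DMSO for 17.5 h at 37 C. Viability was read as CellTiter-Fluor fluorescence after a 30-minute incubation at 37 C.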

Experiment [5] in a line: qHTS assay to identify small molecule agonists of the retinoic acid receptor (RAR) signaling pathway (AID 1159553). Note: potency is the fitted concentration of half-maximal effect. The essentials:
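C3RL4 cells carrying a RARE luciferase reporter were plated overnight at 37 C, then exposed to compounds in DMSO for 6 hr at 37 C and 5% CO2. Luminescence was read 30 min after luciferase reagent addition at room temperature.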

SMILES strings stand for the structures. Records with an inconclusive call do not appear. Calls of active or inactive are those of the source. Calls come from the whole dose curve; as a rule, active = well fitted curve in the direction sought with a large enough effect in the repeat runs; inconclusive = weak or mixed curves; inactive = no such curve, though single readings can be large; an effect the other way counts as inactive or inconclusive.

For `O=C(/C=C/c1ccc(O)c(O)c1)O[C@@H]1C[C@](O)(C(=O)O)C[C@@H](O)[C@H]1O`, the Potency result in experiment [1], in experiment [2], in experiment [3] and in experiment [4] was “inactive” each time.

For `CCCCCCCCCCCCCCCBr`, the Potency entry in experiment [1], in experiment [2], in experiment [3] and in experiment [4] was “inactive” each time.

Regarding `Cn1c(=O)c2c(ncn2CC(O)CO)n(C)c1=O` (stereo not drawn), the Potency result in experiment [1], in experiment [2], in experiment [3], in experiment [5] and in experiment [4] was “inactive” throughout.

As for `Cc1nc2ccccc2n1Cc1ccc(Cl)cc1`, the Potency entry in experiment [1], in experiment [2], in experiment [3] and in experiment [4] was “inactive” in each case.

On to `O=C(O)C1CCC(C(=O)O)CC1` (stereo not drawn), for which the Potency entry in experiment [1], in experiment [2], in experiment [5] and in experiment [4] was “inactive” throughout.

As to `Cc1ccccn1`, the Potency result in experiment [1], in experiment [2], in experiment [3], in experiment [5] and in experiment [4] was “inactive” in each case.

For the compound `O=S1(=O)N=C(O)c2ccccc21`, the Potency entry in experiment [1], in experiment [2], in experiment [5] and in experiment [4] was “inactive” each time.

On to `CC(C(=O)O)c1ccc(-c2ccccc2)c(F)c1` (stereo not drawn), for which the Potency result in experiment [1], in experiment [2], in experiment [3], in experiment [5] and in experiment [4] was “inactive” throughout.

Consider `ClC(Cl)(Cl)c1ccc(C(Cl)(Cl)Cl)cc1`, for which the Potency entry in experiment [1], in experiment [2], in experiment [3] and in experiment [4] was “inactive” in each case.

Regarding `CC(=O)O[C@H]1C[C@@H]2CC[C@@H]3[C@H](CC[C@@]4(C)[C@H]3C[C@H]([N+]3(C)CCCCC3)[C@@H]4OC(C)=O)[C@@]2(C)C[C@@H]1N1CCCCC1`, the Potency entry in experiment [1], in experiment [2] and in experiment [4] was “inactive” in each case.

Take `CC1=CC(=O)/C(=C(/C)O)C(=O)O1`: the Potency entry in experiment [1], in experiment [3], in experiment [5] and in experiment [4] was “inactive” throughout.

As to `NC(N)=NN=C(/C=C/c1ccc([N+](=O)[O-])o1)/C=C/c1ccc([N+](=O)[O-])o1`, the Potency was 8.49 µM (active) in experiment [1], 7.5 µM (active) in experiment [3], 2.11 µM (active) in experiment [5] and 2.98 µM (active) in experiment [4].

Take `C=CC(=O)OCCOC(=O)CCC(=O)O`: the Potency entry in experiment [1], in experiment [2] and in experiment [4] was “inactive” throughout.
